Consider seven compounds from PubChem BioAssay (Tox21).

Experiment [1] in a line: qHTS assay to identify small molecule antagonists of the androgen receptor (AR) signaling pathway using the MDA cell line in the presence of 0.5 nM R1881 - cell viability counter screen (AID 1259242). Further: nearly all actives have a fitted effect of over 45% in size. Further: potency means the concentration at half of the fitted maximal effect. The procedure, abridged: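 Live-cell protease fluorescence, CellTiter-Fluor, 30 min at 37C. Cells: MDA-kb2, 3,000/well, preincubated 5 hr. Compounds plus 0.5 nM R1881 final, 16 hr, 37C, 0% CO2.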
For orientation: Quantitative high-throughput screening tests each substance at several concentrations.

Experiment [2] is described as follows: qHTS assay to identify small molecule phospholipidosis (PLD) inducers (AID 1259344; active means well fitted curve in the direction sought with a large enough effect; an effect the other way counts as inactive or inconclusive). The procedure, abridged: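 Cells (HepG2, 900 per well) attach for 4 h, receive LipidTOX Red and compound together, incubate 24 h at 37 C, are fixed 30 min with paraformaldehyde/Hoechst, then imaged at one site per well.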
Experiment [3] can be described thus: qHTS assay to identify small molecule HDAC inhibitors (AID 1259364).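 Further: wild-type HCT-116 cells with endogenous class I/II HDAC activity; top concentration of the series differs between compounds; nearly all actives have a fitted effect of over 45% in size.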 The procedure, abridged:
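HCT-116 (wild type), 1,500 cells/well, overnight; compound 2 hr 37C 5% CO2; HDAC-Glo I/II reagent 30 min RT; luminescence readout.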

Experiment [4] is described as follows: qHTS assay to identify small molecule HDAC inhibitors - cell viability counter screen (AID 1259365). Further: series mostly up to about 92 µM; nearly all actives have a fitted effect of over 50% in size. The procedure, abridged:
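Measured quantity is CellTiter-Glo luminescence from wild-type HCT-116 cells after compound incubation of 2hr at 37C, 5% CO2; reagent developed 30min at room temperature.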

The nature of experiment [5]: qHTS assay to identify small molecule agonists of the sonic hedgehog signaling (Shh) pathway - cell viability counter screen (AID 1259366). Further: nearly all actives have a fitted effect of over 50% in size. The procedure, abridged:
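In quantitative high-throughput format, 3T3 Gli1-Luc cells were exposed to compounds for 24hr and multiplexed for viability using CellTiter-Fluor, incubated 1hr at 37C before the fluorescence read.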

Experiment [6] is described as follows: qHTS assay to identify small molecule antagonists of the sonic hedgehog signaling (Shh) pathway - cell viability counter screen (AID 1259367). Further: nearly all actives have a fitted effect of over 55% in size. The procedure, abridged: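 Cytotoxicity was assessed in parallel with Shh reporter activity by measuring live-cell protease fluorescence (CellTiter-Fluor) in NIH/3T3 cells stably carrying Gli1-Luc, treated with compound under conditioned medium stimulation for 23 hr plus 1 hr reagent incubation.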

Experiment [7] in a line: qHTS assay to identify small molecule agonists of the sonic hedgehog signaling (Shh) pathway (AID 1259368; calls by dose curve;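 further: NIH/3T3-derived 3T3Gli1-Luc cells carrying a stable Gli1-driven firefly luciferase reporter; series mostly up to about 92 µM; nearly all actives have a fitted effect of over 15% in size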). The procedure, abridged: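 Read-out: firefly luciferase luminescence from a Gli1 response element reporter stably integrated in NIH/3T3-derived 3T3Gli1-Luc cells, measured 30 min at room temperature after reagent addition. Compound exposure lasted 24 hr at 37 C, 5% CO2.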

The target in experiment [8] is Estrogen receptor beta (Homo sapiens) (UniProt Q92731). Kind of experiment: qHTS assay to identify small molecule antagonists of the estrogen receptor beta (ER-beta) signaling pathway (AID 1259378; active means well fitted inhibition curve with a large enough effect in the signal ratio in the repeat runs, not every such curve was filed as active; the % refers to the signal ratio). The procedure, abridged: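 ER-beta-UAS-bla HEK293T (GripTite) cells in 2% charcoal-stripped FBS medium were preincubated 6 hr at 37C, dosed with compound, then stimulated with 1 nM E2 (final) for 16 hr; beta-lactamase reporter read by B/G FRET fluorescence after 2 hr substrate loading.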

Experiment [9] in a line: qHTS assay to identify small molecule agonists of the androgen receptor (AR) signaling pathway in the presence of an antagonist - cell viability counter screen (AID 1259379). Further: nearly all actives have a fitted effect of over 25% in size. Further: potency means the concentration at half of the fitted maximal effect.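 On activity change, negative = cytotoxicity: MDA-kb2 human breast cancer cells carrying an MMTV luciferase reporter; series mostly up to about 92 µM.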 The procedure, abridged: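 Viability counter screen: CellTiter-Fluor fluorescence, measured in the same wells as the luciferase read-out. MDA-kb2 cells, 3,000/well, with nilutamide at 3.0uM final and compounds at 15 concentrations, 16 hr at 37C, 0% CO2.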

Experiment [10] is described as follows: qHTS assay to identify small molecule agonists of the estrogen receptor beta (ER-beta) signaling pathway - cell viability counter screen (AID 1259380). Further: nearly all actives have a fitted effect of over 30% in size. The procedure, abridged: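 Luminescence read-out (CellTiter-Glo, 30 min, room temp) taken in the same wells as the beta-lactamase reporter assay; ER-beta-UAS-bla HEK293T cells exposed to DMSO-dissolved compounds for 16 hr at 37C in 2% charcoal-stripped FBS medium.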

A short description of experiment [11]: qHTS assay to identify small molecule antagonists of the estrogen receptor beta (ER-beta) signaling pathway - cell viability counter screen (AID 1259382). Further: series mostly up to about 92 µM; nearly all actives have a fitted effect of over 55% in size. The procedure, abridged: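 Luminescent ATP read-out (CellTiter-Glo, 30 min, RT) taken in the same wells as the bla reporter assay. HEK293T ER-beta-UAS-bla cells in 2% charcoal-stripped FBS were exposed to compounds with 1nM E2 for 16 hr at 37C.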

Experiment [12] in a line: qHTS assay to identify small molecule agonists or antagonists of the thyroid stimulating hormone receptor (TSHR) signaling pathway - wild type cell line counter screen (AID 1259384; calls by dose curve). The procedure, abridged:
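Wild-type HEK293 cells were plated 18 h at 37 C/5% CO2, pin-dosed with compound plus Ro20-1724 medium, held 30 min at room temperature, then given cAMP-d2 and anti-cAMP-cryptate; fluorescence was read after 1 h. Fifteen concentrations, triplicate.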

A short description of experiment [13]: qHTS assay to identify small molecule agonists of the estrogen receptor alpha (ER-alpha) signaling pathway in the presence of an antagonist - cell viability counter screen (AID 1259386). Further: nearly all actives have a fitted effect of over 30% in size. Further: potency means the concentration at half of the fitted maximal effect. On activity change, negative = cytotoxicity: series mostly up to about 92 µM. The procedure, abridged: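 Read-out: CellTiter-Fluor fluorescence after 1hr reagent incubation, measured in the same wells as the luciferase readout. VM7Luc4E2 cells were exposed to 15 compound concentrations with 10.0nM ICI-182,780 for 22hr at 37C.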

Experiment [14] deals with Estrogen receptor (Homo sapiens) (UniProt P03372). Nature of the experiment: qHTS assay to identify small molecule antagonists of the estrogen receptor alpha (ER-alpha) signaling pathway using the BG1 cell line in the presence of 0.1 nM 17-beta-estradiol (AID 1259244). Further: nearly all actives have a fitted effect of over 50% in size. The procedure, abridged: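 Luminescence after ONE-Glo (30 min, room temperature) measured ERE-luciferase activity in VM7Luc4E2 cells treated 22 h with compound and 0.1 nM final 17beta-estradiol as stimulator.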

Experiment [15] can be described thus: qHTS assay to identify small molecule antagonists of the sonic hedgehog signaling (Shh) pathway (AID 1259369; calls by dose curve; further: nearly all actives have a fitted effect of over 45% in size; further: potency means the concentration at half of the fitted maximal effect). The procedure, abridged:
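Luminescence readout: firefly Luc under Gli1 response element in 3T3Gli1-Luc cells (NIH/3T3 clone). Antagonist mode, stimulation by conditioned medium; compound exposure 24hr at 37 C, 5% CO2.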

Experiment [16] deals with Estrogen receptor beta (Homo sapiens) (UniProt Q92731). Kind of experiment: qHTS assay to identify small molecule agonists of the estrogen receptor beta (ER-beta) signaling pathway (AID 1259377; active means well fitted activation curve with a large enough effect in the signal ratio in the repeat runs, not every such curve was filed as active; the % refers to the signal ratio). The procedure, abridged:
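Reporter cells (HEK293T, ER-beta-UAS-bla) receive compounds or DMSO after a 6 hr pre-incubation. They then incubate 16 hr at 37C/5% CO2, and fluorescence from LiveBLAzer B/G substrate is measured after 2 hours at room temperature.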

For experiment [17], the target named is Estrogen receptor (Homo sapiens) (UniProt P03372). Nature of the experiment: qHTS assay to identify small molecule agonists of the estrogen receptor alpha (ER-alpha) signaling pathway in the presence of an antagonist (AID 1259383; calls by dose curve; further: top concentration of the series differs between compounds; nearly all actives have a fitted effect of over 15% in size). The procedure, abridged: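 Luciferase luminescence (ONE-Glo, 30min at room temperature) measured in VM7Luc4E2 cells after 22hr compound exposure at 15 concentrations, with 10.0nM ICI-182,780 final present; cells express endogenous ER-alpha and carry four EREs upstream of luciferase.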

The target of experiment [18] is Thyrotropin receptor (Homo sapiens) (UniProt P16473). Kind of experiment: qHTS assay to identify small molecule antagonists of the thyroid stimulating hormone receptor (TSHR) signaling pathway (AID 1259385; calls by dose curve; further: nearly all actives have a fitted effect of over 20% in size; further: potency means the concentration at half of the fitted maximal effect). The procedure, abridged:
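TSHR-HEK293 cells were plated and held 18 h at 37C/5% CO2, then given compound plus Ro20-1724 and stimulated with TSH at 1.5 ng/mL final. After 30 min at room temperature, cAMP was detected with cAMP-d2/anti-cAMP-cryptate (1 h) by fluorescence.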

Each structure is given as a SMILES string. “And” between values parts separate entries of the source, which are not always exact repeats. Equal values may be shown once. Results filed as inconclusive are left out. The source holds several records for some structures; these can differ, active in one and inactive in another. The source made the active and inactive calls. Unless noted, the call rests on the fitted dose curve; in most records, active means well fitted curve in the direction sought with a large enough effect in the repeat runs; inconclusive means weak or mixed curves; inactive means no such curve, though single readings can be large; an effect the other way counts as inactive or inconclusive.
On the % scale 0 is the no-effect control and ±100 the full control effect.

Sequence of Estrogen receptor (Homo sapiens) (P03372 whole entry, looked up): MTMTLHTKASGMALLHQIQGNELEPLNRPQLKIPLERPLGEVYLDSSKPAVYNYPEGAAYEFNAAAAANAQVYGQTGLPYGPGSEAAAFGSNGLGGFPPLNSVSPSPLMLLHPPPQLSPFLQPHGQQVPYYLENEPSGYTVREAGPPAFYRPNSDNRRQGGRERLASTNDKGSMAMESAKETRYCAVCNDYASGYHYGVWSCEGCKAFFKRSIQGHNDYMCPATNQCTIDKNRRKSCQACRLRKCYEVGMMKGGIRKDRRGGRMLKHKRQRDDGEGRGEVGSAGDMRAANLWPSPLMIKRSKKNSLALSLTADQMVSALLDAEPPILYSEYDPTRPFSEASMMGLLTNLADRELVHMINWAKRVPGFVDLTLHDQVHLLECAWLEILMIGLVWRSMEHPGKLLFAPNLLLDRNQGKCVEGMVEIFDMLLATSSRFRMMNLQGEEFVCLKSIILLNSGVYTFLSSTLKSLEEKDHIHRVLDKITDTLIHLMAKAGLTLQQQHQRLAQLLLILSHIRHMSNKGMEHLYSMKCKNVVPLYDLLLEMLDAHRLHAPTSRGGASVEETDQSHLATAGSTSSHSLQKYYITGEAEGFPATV
Sequence of Thyrotropin receptor (Homo sapiens) (P16473 whole entry, looked up): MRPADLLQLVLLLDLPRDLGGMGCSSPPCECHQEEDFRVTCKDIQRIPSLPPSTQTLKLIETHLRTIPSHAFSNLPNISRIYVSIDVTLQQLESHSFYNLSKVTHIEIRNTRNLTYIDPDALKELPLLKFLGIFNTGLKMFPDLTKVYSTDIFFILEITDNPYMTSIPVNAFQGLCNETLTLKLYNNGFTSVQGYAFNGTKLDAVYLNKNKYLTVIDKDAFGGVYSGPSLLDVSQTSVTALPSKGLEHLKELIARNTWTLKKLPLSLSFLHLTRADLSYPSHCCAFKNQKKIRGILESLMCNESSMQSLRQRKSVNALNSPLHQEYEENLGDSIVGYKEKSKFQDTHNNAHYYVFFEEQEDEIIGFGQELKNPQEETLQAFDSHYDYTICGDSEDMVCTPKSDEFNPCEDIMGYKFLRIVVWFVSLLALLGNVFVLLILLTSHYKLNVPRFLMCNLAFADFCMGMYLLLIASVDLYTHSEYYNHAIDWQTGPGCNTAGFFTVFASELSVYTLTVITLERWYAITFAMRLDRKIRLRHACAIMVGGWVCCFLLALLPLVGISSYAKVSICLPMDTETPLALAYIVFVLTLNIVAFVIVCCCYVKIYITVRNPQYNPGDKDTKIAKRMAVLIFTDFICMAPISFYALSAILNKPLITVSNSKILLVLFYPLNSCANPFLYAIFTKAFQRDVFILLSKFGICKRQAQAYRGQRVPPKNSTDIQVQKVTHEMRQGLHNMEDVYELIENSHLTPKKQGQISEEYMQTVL
Sequence of Estrogen receptor beta (Homo sapiens) (Q92731 whole entry, looked up): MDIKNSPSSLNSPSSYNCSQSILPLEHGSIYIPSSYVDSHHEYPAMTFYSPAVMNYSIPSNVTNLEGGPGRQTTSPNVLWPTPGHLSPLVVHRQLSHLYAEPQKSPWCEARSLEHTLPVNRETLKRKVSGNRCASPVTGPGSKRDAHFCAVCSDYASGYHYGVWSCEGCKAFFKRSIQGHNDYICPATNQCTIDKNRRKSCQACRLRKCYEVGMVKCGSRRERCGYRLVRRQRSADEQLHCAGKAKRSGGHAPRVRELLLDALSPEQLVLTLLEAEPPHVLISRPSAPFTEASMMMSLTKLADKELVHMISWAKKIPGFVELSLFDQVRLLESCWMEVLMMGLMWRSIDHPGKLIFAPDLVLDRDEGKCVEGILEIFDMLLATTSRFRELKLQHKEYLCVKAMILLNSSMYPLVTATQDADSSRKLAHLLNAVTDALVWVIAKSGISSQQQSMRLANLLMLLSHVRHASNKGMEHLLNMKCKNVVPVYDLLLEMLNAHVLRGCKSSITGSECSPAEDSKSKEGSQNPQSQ

For the compound `C1=CC2C3C=CC(C3)C2C1` (configuration not stated), the Potency entry in experiment [1], in [3], in experiment [4], in experiment [5], in experiment [6] and in experiment [8] was “inactive” in each case. The Potency entry in experiment [9], in experiment [10], in experiment [11], in experiment [12] and in experiment [13] was “inactive” each time. For the same compound, in experiment [2], the PLD induction was -3.38% [at 3.15 µM] (inactive). In experiment [7], the result was inactive.
Regarding `Nc1c2c(nc3ccccc13)CCCC2`, the Potency entry in experiment [1], in experiment [14], in experiment [3], in experiment [5], in experiment [6] and in [16] was “inactive” in each case. Moreover, the Potency entry in experiment [8], in experiment [9], in experiment [10], in [11], in experiment [17] and in experiment [12] was “inactive” each time. The Potency result in [18] and in experiment [13] was “inactive” each time. Also, in experiment [7], the result was inactive. For the same compound, the Potency in experiment [15] is 8.63 µM (active) and 13.7 µM (active).
For `Cc1cc(=O)oc2cc(O)ccc12`, the Potency result in experiment [1], in [14], in [2], in [3], in [6] and in [9] was “inactive” each time. Moreover, the Potency entry in experiment [10], in [11], in experiment [17], in experiment [12], in [18] and in experiment [13] was “inactive” each time. In addition, the compound was classed as inactive in experiment [7]. The Potency in [15] was 15.4 µM (active) and 17.2 µM (active) and inactive.
Turning to `O=C(O)CC(O)C(=O)O` (configuration not stated), the Potency entry in experiment [1], in experiment [2], in experiment [3], in [4], in experiment [5] and in [6] was “inactive” throughout. Further, the Potency entry in [15], in experiment [16], in experiment [8], in experiment [9], in [10] and in [11] was “inactive” each time. Also, the Potency result in experiment [12], in [18] and in experiment [13] was “inactive” each time. In addition, the compound was called inactive in experiment [7].
As to `C/C=C/C=C/C(=O)O`, the Potency result in [1], in [2], in experiment [3], in experiment [5], in [6] and in experiment [15] was “inactive” in each case. Also, the Potency entry in experiment [16], in experiment [8], in experiment [9], in [11], in experiment [12] and in [18] was “inactive” in each case. Further, the Potency result in experiment [13] is “inactive”. Besides, in [7], the call was inactive. In experiment [10], the activity change, negative = cytotoxicity is -4.84% [at 8.39 µM] (inactive).
As for `CC1(C)O[C@@H]2C[C@H]3[C@@H]4CCC5=CC(=O)C=C[C@]5(C)[C@@]4(F)[C@@H](O)C[C@]3(C)[C@]2(C(=O)CO)O1`, the Potency result in experiment [1], in [2], in [3], in experiment [4], in [5] and in [6] was “inactive” in each case. For the same compound, the Potency result in experiment [15], in [16], in experiment [8], in experiment [9], in [10] and in experiment [11] was “inactive” in each case. Besides, the Potency entry in experiment [13] was “inactive”. Besides, the compound was called inactive in [7].
For the compound `O=C1OC2(c3ccccc31)c1cc(Br)c(O)c(Br)c1Oc1c2cc(Br)c(O)c1Br`, the Potency in experiment [1] is 4.93 µM (active) and 25 µM (active) and 10.6 µM (active); in [9], 7.81 µM (active) and 22.3 µM (active) and 11.9 µM (active); in [18] it was 24.7 µM (active) and 21.1 µM (active); in [13] it was 11 µM (active) and 19.9 µM (active) and 10.6 µM (active). The Potency result in [14], in [2], in experiment [3], in experiment [5], in experiment [6] and in experiment [15] was “inactive” throughout. The Potency result in [10], in [11] and in experiment [17] was “inactive” in each case. The compound was classed as inactive in [7].
